# Data: PubChem BioAssay AID372 (MTDP, 2006)
# The whole screen tested about 100,000 compounds, of which about 770 (0.77%) were called active. Many of the other results were omitted from the sample, so actives are more common in it than they were. Unmarked numbers belong to inactive results. Rule as the data show it: active = inhibition above about 50%; inactive = the rest.
# Target: Gag-Pol polyprotein (Human immunodeficiency virus type 1 group M subtype B (isolate HXB2)) (UniProt P04585)
# Assay: RNase H inhibition, HIV 1 Gag Pol polyprotein, FRET biochemical assay, screening (AID 372)
# Conditions: HIV-1 RT RNase H, FRET RNA/DNA substrate fluorescence; at 10 µM; stronger effect = higher value
row,SMILES,inhibition
1,O=C1C(Cl)=CC(=NS(=O)(=O)c2ccc(Cl)cc2)c2ccccc21,8%
2,COc1cc(NC(=S)NC(=O)c2ccc(Cl)cc2)ccc1NC(=O)c1cc2ccccc2o1,54% (active)
3,Cc1cccc2c(Nc3ccccc3)c3ccccc3nc12,17%
4,COc1cc(C=C2C(=O)N(c3ccc(C)cc3)C(=S)N(c3ccc(C)cc3)C2=O)ccc1O,0%
5,CCOC(=O)C1=C(C)NC2=C(C(=O)CC(c3ccc(OC)cc3)C2)C1c1ccc(OC)c(OC)c1 (centres undefined),11%
6,CCCCOc1ccc2c(C(F)(F)F)cc(=O)oc2c1,9%
7,Oc1c(Cl)cc(Cl)cc1/C=N/N=C/c1cc(Cl)cc(Cl)c1O,15%
8,COc1ccc(N2C(=O)/C(=C/c3ccc(-c4ccc([N+](=O)[O-])cc4Cl)o3)SC2=S)cc1,18%
9,O=C(Nc1ccc([N+](=O)[O-])cc1)c1ccc(-c2cccc(Cl)c2)o1,10%
10,O=C(COc1ccc([N+](=O)[O-])cc1)Nc1ccc2oc(-c3ccccc3F)nc2c1,49%
11,Cc1ccc(C(=O)Nc2ccc(-c3nc4cc5ccccc5cc4[nH]3)cc2)cc1[N+](=O)[O-],80% (active)
12,Cn1ccnc1SCC(=O)n1c2c(c3ccccc31)CCCC2,0%
13,COc1ccc(C2=CC(=O)C=CC2=O)cc1,75% (active)
14,N#Cc1ccccc1COc1ccc(/C=C2/SC(=S)NC2=O)cc1Br,52% (active)
15,CCN(CC)c1ccc(C=Nc2ccccc2C(=O)Nc2ccccc2)c(O)c1,5%
16,O=C(Nc1ccc(-c2cc3ccccc3oc2=O)cc1)c1cccc(F)c1,58% (active)
17,COc1cc(/C=C2\SC(N)=NC2=O)ccc1OCc1cccc2ccccc12,52% (active)
18,COc1ccc(/C=C2\SC(=S)N(Nc3ccccc3)C2=O)cc1OC,55% (active)
19,c1ccc(-c2ccc(Oc3cc(-n4cccn4)ncn3)cc2)cc1,11%
20,O=C1C=CC(=O)N1c1cccc(Cl)c1,19%
21,O=C(COc1ccc2ccccc2c1)N/N=C\c1cc(O)c(O)c(Br)c1,73% (active)
22,COc1ccc(-c2cc(-c3ccc(OC)cc3)c(C#N)c(SCC(=O)c3ccc(C)cc3)n2)cc1,17%
23,C=CCN1C(=O)/C(=C2\SC(=S)N(Cc3ccccc3)C2=O)c2ccccc21,33%
24,COC(=O)C1=C(C)NC(=S)NC1c1cc(Br)ccc1OCc1ccccc1 (centres undefined),11%

row,SMILES,inhibition
1,CCC(C)NC(=O)CSCc1ccccc1Cl (centres undefined),0%
2,Cc1ccccc1OCC(=O)Nc1ccc(O)c(-c2nc3ccccc3s2)c1,14%
3,O=C(O)CC1SC(=NC(=O)c2ccco2)N(c2ccccc2)C1=O (centres undefined),0%
4,COc1cc(/C=N/NC(=O)COc2ccc(Cl)cc2Br)cc(Br)c1O,24%
5,COCCCNC(=O)COc1ccc(Cl)cc1C,10%
6,COc1ccc(CCNC(=O)COc2ccccc2OC)cc1OC,1%
7,COCCCNc1ccc2c3c(nc(=O)n2C)-c2ccccc2C(=O)c13,50% (active)
8,O=[N+]([O-])c1ccc(N2CCCC2)c(C(F)(F)F)c1,21%
9,C=CCN1C(=O)C(Cc2ccc(F)cc2)S/C1=N\N=C\c1ccco1 (centres undefined),3%
10,O=C(NC(=S)Nc1cccc(-c2nc3cc(Cl)cc(Cl)c3o2)c1)c1ccc(Cl)cc1,11%
11,CCOc1ccccc1NC(=O)CCN1C(=O)/C(=C/c2ccccc2Cl)SC1=S,13%
12,Cc1ccc(-n2nc3cc(C)c(NC(=O)c4ccc([N+](=O)[O-])cc4Cl)cc3n2)cc1,0%
13,COc1ccc(/C=C/C(=O)Nc2ccc(I)cc2)cc1OC,16%
14,CCOc1cccc2c1N(C(=O)c1ccccc1)C(C)(C)C(=S)C2=C1SC(C(=O)OC)=C(C(=O)OC)S1,45%
15,CC1=NN(c2ccccc2)C(=O)C1C(c1ccc([N+](=O)[O-])cc1)C1C(=O)N(c2ccccc2)N=C1C (centres undefined),4%
16,O=C(Oc1ccc([N+](=O)[O-])cc1)c1ccc(Cl)c(S(=O)(=O)N2CCOCC2)c1,0%
17,CCc1cccc(C)c1NC(=O)/C(C#N)=C/c1ccccc1,4%
18,CCCCOC(=O)c1ccc(NC(=O)COc2ccccc2Br)cc1,15%
19,O=C(/C=C/c1ccc(-c2ccc(Cl)cc2Cl)o1)c1ccccc1,13%
20,COc1cccc(/C=N\NC(=O)CNc2ccccc2C)c1,5%
21,Cc1ccccc1C(=O)NC(=S)Nc1ccc2c3c(cccc13)CC2,21%
22,O=[N+]([O-])c1ccc(C2Nc3ccc(I)cc3C3C=CCC32)cc1 (centres undefined),25%
23,O=C(/C=C/c1cccs1)c1ccc(C(=O)/C=C/c2cccs2)cc1,13%
24,O=S(=O)(Nc1ccc(F)cc1F)c1ccc2ccccc2c1,15%

row,SMILES,inhibition
1,C=CCc1ccc(OCCOc2cccc(/C=C3\SC(=S)N(CC)C3=O)c2)c(OC)c1,26%
2,COc1cc(/C=N/NC(=O)COc2ccc(C(C)(C)CC(C)(C)C)cc2[N+](=O)[O-])ccc1OC(=O)c1ccc([N+](=O)[O-])cc1,28%
3,COc1cc(C(=O)Nc2ccc(Cc3ccncc3)cc2)cc(OC)c1OC,56% (active)
4,COc1ccc(-c2cc(C(F)(F)F)n3nc(C(=O)NC(C)C)c(Cl)c3n2)cc1OC,7%
5,O=C(Nc1ccccc1Cl)ON=C1c2ccccc2-c2ccccc21,43%
6,Cc1cccc(C)c1NC(=O)c1ccc(-c2ccc(Cl)cc2Cl)o1,28%
7,Clc1cc(-c2ccccc2)nc(-c2ccccc2)n1,24%
8,COc1ccc(C2CC(c3ccc(Cl)cc3)=NN2c2nc(-c3cccc(N4C(=O)c5ccccc5C4=O)c3)cs2)cc1OC (centres undefined),53% (active)
9,O=C(N/N=C/c1ccc(F)cc1)c1ccc(Cl)c(Cl)c1,4%
10,Cc1ccccc1-c1nc2cc(NC(=O)c3ccc(-c4ccccc4[N+](=O)[O-])o3)ccc2o1,37%
11,CCCOc1ncnc2sc3c(c12)CCCC3,12%
12,Brc1ccccc1OCCCCCn1ccnc1,5%
13,O=[N+]([O-])c1ccc(C=Nn2c(-c3ccc(Cl)cc3Cl)n[nH]c2=S)cc1,51% (active)
14,COc1cc(/C=C2\SC(=S)N(c3cccc(Cl)c3)C2=O)ccc1O,38%
15,Nc1ccc(-c2nc3cc(Cl)cc(Cl)c3o2)cc1,22%
16,CCc1ccc2oc(-c3ccc(C)c(NC(=O)COc4ccccc4)c3)nc2c1,44%
17,Cc1oc(C(C)(C)C)cc1C(=O)Nc1cccc(O)c1,1%
18,COc1cc(-c2nc3sc4c(c3c(=O)[nH]2)CCCC4)ccc1OCc1cccc(F)c1,56% (active)
19,Cc1cccc(-n2c(C)cc(/C=C3/SC(=S)NC3=O)c2C)c1,56% (active)
20,O=C(N/N=C/c1cccc(Cl)c1Cl)c1ccc(Cl)c(Cl)c1,5%
21,Clc1ccc(-c2nnc(-c3ccc4c(c3)OCO4)o2)c(Cl)c1,3%
22,COC(=O)C1=C(C(=O)OC)SC(=C2C(=S)C(C)(C)Nc3ccc(C)cc32)S1,28%
23,O=C(Nc1ccc2oc(-c3ccccc3)nc2c1)c1ccc2ccccc2c1,19%
24,CCN(CC)C(=O)CSc1nc(-c2ccccc2)c(-c2ccccc2)o1,15%

row,SMILES,inhibition
1,CCOC(=O)c1c(NC(=O)Cc2ccccc2)sc(C)c1C,0%
2,Cc1ccc(N=Cc2cc(Br)cc(Br)c2O)c(C)c1,4%
3,Cc1cc([N+](=O)[O-])ccc1NC(=O)c1ccccc1,11%
4,CCN(Cc1ccccc1)C(=O)c1ccccc1C,6%
5,O=C1NC(=S)N(c2ccccc2F)C(=O)/C1=C/c1ccc(N2CCCC2)o1,14%
6,O=C(NCc1ccccn1)Nc1ccc(Cl)c(Cl)c1,9%
7,N=C1/C(=C/c2ccc(-c3ccc(Cl)cc3Cl)o2)C(=O)N=C2SC(c3ccccc3)=NN12,2%
8,O=c1/c(=C/c2cc([N+](=O)[O-])ccc2OCCCOc2ccccc2)sc2nc3ccccc3n12,4%
9,O=C(COc1ccc(Cl)cc1Cl)Nc1ccc(-c2ccccc2)cc1,7%
10,O=C(COC(=O)c1ccccc1Cl)c1ccc(Cl)cc1Cl,43%
11,O=C(Nc1ccc2oc(-c3ccc(I)cc3)nc2c1)c1ccc2c(c1)OCCO2,15%
12,O=C1NC(=S)N(c2cccc(Br)c2)C(=O)/C1=C/c1cccn1-c1ccccc1,39%
13,Cc1ccc(NC(=O)/C=C/c2cccc(C(F)(F)F)c2)cc1,12%
14,CC1CCN(C(=O)CCCN2C(=O)c3cccc4cccc(c34)C2=O)CC1,56% (active)
15,CC(C)(C)c1nnc(-c2cccc([N+](=O)[O-])c2)o1,8%
16,CCOc1ccc(C(=O)Nc2cccc(-c3nc4cc(C)c(C)cc4o3)c2)cc1[N+](=O)[O-],11%
17,O=C(Nc1ccc(Cl)cc1)C1CC(=O)N(c2cccc([N+](=O)[O-])c2)C1 (centres undefined),4%
18,Cc1cc2c(cc1C)CN(c1cccc(C(=O)N/N=C/c3ccc(O)c(O)c3)c1)C2,62% (active)
19,CC(=O)N/N=C/c1ccc(-c2ccc([N+](=O)[O-])cc2Br)o1,13%
20,CCOc1cc(/C=C2\SC(=S)N(/N=C/c3ccc(O)c(OCC)c3)C2=O)ccc1O,20%
21,O=C(N/N=C/c1ccc(Cl)cc1Cl)c1cc(O)cc(O)c1,6%
22,O=C(N/N=C/c1ccc2ccccc2c1)c1ccccc1O,14%
